This is an account of results in article PMC7862700, “An all-to-all approach to the identification of sequence-specific readers for epigenetic DNA modifications on cytosine”.

What all share (test): DAPPL (digital affinity profiling via proximity ligation, sequencing); 10 mM Tris-HCl pH 7.5, 50 mM NaCl, 1 mM DTT, 4% glycerol, room temperature, 30 min; GST-TFs on glutathione beads, 16-mer random dsDNA library, 0.1% formaldehyde crosslink after washing; high values mean tight binding
Common to all, as to settings: protein: recombinant; tags: N-terminal GST; dsDNA, one strand shown

The target of one test is T1, FLI1 (Homo sapiens, UniProt Q01543 1-452).
T1 sequence: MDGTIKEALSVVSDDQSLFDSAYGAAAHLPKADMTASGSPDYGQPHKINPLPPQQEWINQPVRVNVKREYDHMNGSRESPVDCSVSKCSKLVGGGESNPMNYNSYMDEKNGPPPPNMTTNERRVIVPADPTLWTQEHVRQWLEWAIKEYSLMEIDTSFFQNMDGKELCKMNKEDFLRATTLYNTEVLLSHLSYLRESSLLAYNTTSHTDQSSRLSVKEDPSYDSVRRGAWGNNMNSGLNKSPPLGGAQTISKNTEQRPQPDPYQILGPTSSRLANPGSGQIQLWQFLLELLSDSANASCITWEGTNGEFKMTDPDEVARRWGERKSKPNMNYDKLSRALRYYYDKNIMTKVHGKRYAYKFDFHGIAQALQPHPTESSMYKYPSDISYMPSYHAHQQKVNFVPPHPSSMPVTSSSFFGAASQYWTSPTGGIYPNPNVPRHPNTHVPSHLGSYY
The essentials:
(§1)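 After expression in yeast as GST fusions, human transcription factors were bound to glutathione beads, DNA-barcoded and mixed with a tag-only sample. The pools were incubated with 200 nmole of a 16-mer random double-stranded DNA library in Tris/NaCl/DTT/glycerol buffer (30 min, room temperature), washed and crosslinked with 0.1% formaldehyde. Proximity ligation with BsaI/T4 ligase ran for 1 h at 37 °C, before PCR amplification and sequencing on an Illumina NextSeq500. Binding signal is a hexamer's read frequency for a factor divided by its frequency for the tag-only sample.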

The target in another test is T2, ELK1 (Homo sapiens, UniProt P19419 1-428).
T2 sequence: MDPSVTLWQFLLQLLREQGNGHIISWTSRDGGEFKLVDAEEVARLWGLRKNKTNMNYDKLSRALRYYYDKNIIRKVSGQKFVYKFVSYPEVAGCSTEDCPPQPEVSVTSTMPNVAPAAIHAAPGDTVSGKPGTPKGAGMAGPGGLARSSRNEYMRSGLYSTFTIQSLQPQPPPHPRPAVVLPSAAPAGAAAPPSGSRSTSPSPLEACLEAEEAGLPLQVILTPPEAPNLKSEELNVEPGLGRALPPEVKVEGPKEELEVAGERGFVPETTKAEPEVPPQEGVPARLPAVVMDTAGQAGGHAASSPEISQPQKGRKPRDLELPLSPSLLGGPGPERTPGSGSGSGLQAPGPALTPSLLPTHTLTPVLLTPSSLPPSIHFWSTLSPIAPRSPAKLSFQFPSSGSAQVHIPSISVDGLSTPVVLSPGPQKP
In a few lines: as §1

In another test the target is T3, ERG (Homo sapiens, UniProt P11308 1-479).
T3 sequence: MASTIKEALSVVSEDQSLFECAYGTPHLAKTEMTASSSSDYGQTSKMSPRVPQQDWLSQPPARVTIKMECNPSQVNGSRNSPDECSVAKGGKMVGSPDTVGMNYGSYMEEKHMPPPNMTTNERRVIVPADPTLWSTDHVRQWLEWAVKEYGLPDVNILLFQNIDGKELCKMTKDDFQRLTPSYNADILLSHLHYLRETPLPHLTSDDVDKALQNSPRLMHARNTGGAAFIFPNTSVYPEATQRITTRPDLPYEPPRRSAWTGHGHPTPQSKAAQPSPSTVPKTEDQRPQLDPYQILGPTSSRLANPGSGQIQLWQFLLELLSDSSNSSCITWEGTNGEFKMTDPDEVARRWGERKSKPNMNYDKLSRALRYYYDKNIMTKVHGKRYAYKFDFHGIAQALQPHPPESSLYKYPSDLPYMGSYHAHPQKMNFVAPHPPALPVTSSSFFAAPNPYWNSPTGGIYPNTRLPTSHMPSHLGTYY
The essentials:
as §1

The target of a further test is T4, EHF (Homo sapiens, UniProt Q9NZC4 1-300).
T4 sequence: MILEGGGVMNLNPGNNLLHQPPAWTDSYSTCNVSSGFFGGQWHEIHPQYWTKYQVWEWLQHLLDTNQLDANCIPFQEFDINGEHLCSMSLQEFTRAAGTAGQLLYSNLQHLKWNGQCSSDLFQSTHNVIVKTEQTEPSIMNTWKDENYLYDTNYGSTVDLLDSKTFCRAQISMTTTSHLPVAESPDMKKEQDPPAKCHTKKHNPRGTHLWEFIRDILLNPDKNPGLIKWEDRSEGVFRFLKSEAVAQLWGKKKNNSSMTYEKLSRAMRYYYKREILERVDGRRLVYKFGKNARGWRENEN
The essentials: as §1

The target in a further test is SPI1 (Homo sapiens, UniProt P17947 1-270). In a few lines:
as §1

The target of the next test is SPIB (Homo sapiens, UniProt Q01892 1-262). The essentials: as §1
A further test has as its target T5, ELK3 (Homo sapiens, UniProt P41970 1-407).
T5 sequence: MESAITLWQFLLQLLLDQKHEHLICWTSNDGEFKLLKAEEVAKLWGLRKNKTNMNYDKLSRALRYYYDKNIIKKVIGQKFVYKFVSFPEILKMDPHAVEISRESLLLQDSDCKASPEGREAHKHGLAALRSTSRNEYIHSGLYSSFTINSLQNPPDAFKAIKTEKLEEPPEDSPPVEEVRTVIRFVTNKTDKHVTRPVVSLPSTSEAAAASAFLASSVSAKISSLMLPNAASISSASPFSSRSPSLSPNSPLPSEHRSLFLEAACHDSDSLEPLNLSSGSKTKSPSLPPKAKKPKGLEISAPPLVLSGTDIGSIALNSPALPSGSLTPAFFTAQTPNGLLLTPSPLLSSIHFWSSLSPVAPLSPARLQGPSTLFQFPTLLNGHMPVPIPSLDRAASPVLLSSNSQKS
In a few lines: as §1

Another test addresses ETV5 (Homo sapiens, UniProt P41161 1-510). The essentials:
as §1

For a further test, the target named is T6, SPIC (Homo sapiens, UniProt Q8N5J4 1-248).
T6 sequence: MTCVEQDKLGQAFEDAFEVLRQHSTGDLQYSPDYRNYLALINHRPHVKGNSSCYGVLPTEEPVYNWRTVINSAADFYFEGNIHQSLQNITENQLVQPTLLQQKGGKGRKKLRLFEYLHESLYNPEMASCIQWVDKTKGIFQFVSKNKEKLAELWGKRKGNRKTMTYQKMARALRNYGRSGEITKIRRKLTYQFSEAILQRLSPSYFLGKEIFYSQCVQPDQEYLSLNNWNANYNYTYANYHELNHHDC
The essentials:
as §1

The next test has as its target ELF4 (Homo sapiens, UniProt Q99607 1-663). The essentials: as §1
In the next test the target is ETV1 (Homo sapiens, UniProt P50549 1-477). In a few lines: as §1
A further test has as its target T7, ETS2 (Homo sapiens, UniProt P15036 1-469).
T7 sequence: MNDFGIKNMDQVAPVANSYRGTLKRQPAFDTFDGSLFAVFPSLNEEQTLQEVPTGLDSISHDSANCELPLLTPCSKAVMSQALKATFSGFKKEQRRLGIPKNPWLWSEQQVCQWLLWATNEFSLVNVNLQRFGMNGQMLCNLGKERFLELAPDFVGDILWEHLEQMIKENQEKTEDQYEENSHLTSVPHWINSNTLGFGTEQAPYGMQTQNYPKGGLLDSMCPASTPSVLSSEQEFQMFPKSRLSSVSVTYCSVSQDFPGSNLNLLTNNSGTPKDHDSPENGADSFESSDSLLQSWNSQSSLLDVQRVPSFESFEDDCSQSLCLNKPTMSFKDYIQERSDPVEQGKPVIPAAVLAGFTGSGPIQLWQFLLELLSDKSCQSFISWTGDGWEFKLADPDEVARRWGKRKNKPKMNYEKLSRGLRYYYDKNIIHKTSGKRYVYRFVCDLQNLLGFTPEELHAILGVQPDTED
In a few lines:
as §1

For another test, the target named is T8, ELF5 (Homo sapiens, UniProt Q9UKW6-2 1-255).
T8 sequence: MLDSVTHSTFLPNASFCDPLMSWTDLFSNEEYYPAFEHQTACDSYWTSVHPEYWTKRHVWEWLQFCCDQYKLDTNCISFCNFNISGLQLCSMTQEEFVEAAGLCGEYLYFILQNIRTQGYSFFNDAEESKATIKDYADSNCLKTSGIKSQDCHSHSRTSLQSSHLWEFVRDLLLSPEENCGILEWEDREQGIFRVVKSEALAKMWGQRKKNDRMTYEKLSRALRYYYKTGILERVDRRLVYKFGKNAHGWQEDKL
In a few lines:
as §1

For the next test, the target named is T9, ETV3 (Homo sapiens, UniProt P41162-2 1-143).
T9 sequence: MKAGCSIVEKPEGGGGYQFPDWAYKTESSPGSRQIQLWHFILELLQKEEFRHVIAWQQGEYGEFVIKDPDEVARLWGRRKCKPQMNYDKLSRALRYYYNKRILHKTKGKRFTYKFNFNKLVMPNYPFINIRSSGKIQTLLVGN
The essentials:
as §1

A further test has as its target ETV6 (Homo sapiens, UniProt P41212 1-452). In a few lines:
as §1

A further test has as its target T10, GABPA (Homo sapiens, UniProt Q06546 1-454).
T10 sequence: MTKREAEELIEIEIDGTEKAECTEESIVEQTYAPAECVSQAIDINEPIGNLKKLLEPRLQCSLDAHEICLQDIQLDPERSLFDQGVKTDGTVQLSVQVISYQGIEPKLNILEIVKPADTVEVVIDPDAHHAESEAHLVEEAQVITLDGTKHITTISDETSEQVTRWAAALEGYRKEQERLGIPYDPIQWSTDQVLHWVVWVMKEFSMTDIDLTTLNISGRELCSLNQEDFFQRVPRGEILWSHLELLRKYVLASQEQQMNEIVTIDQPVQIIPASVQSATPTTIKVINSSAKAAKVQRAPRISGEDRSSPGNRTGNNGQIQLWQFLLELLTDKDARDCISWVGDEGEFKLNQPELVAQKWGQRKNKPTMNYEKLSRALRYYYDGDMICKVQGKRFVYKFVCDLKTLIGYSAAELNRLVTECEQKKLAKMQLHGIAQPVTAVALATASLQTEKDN
In a few lines:
as §1

In another test the target is ELF1 (Homo sapiens, UniProt P32519 1-619). The essentials:
as §1

The next test addresses T11, FEV (Homo sapiens, UniProt Q99581 1-238).
T11 sequence: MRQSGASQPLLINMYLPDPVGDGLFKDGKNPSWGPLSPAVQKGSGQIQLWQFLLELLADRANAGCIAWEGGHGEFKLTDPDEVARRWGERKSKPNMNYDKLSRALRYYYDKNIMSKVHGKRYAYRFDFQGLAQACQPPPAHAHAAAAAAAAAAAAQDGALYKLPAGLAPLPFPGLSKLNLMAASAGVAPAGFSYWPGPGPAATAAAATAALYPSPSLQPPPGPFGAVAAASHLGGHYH
The essentials:
as §1

Sequence of ETV1 (P50549 whole entry): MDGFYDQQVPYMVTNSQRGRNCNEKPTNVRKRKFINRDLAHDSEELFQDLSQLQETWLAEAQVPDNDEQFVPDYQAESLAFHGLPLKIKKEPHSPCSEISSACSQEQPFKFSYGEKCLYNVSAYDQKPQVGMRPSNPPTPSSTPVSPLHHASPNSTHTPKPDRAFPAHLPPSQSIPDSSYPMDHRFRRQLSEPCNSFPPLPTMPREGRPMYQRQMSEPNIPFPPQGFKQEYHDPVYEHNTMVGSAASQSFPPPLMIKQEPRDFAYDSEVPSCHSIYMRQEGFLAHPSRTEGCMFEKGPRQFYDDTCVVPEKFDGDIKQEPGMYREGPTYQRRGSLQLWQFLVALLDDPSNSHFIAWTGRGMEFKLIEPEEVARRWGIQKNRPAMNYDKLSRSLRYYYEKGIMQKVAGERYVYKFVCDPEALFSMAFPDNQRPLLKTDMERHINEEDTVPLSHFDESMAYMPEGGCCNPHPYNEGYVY
Sequence of ETV5 (P41161 whole entry): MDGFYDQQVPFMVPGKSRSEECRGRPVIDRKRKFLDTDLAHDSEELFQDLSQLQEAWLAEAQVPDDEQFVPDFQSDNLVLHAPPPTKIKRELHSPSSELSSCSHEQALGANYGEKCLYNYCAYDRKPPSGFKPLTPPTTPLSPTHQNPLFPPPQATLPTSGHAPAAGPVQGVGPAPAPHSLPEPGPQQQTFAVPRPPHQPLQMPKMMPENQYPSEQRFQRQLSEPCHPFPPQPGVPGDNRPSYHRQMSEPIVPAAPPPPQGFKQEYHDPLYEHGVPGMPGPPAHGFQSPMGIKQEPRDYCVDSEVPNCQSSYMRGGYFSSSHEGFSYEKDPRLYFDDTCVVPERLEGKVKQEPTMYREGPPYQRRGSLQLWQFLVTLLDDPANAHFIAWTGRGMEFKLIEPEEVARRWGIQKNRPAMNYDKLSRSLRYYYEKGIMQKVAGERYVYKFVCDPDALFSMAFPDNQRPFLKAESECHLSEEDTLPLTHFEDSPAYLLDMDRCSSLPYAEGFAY
Sequence of ELF4 (Q99607 whole entry): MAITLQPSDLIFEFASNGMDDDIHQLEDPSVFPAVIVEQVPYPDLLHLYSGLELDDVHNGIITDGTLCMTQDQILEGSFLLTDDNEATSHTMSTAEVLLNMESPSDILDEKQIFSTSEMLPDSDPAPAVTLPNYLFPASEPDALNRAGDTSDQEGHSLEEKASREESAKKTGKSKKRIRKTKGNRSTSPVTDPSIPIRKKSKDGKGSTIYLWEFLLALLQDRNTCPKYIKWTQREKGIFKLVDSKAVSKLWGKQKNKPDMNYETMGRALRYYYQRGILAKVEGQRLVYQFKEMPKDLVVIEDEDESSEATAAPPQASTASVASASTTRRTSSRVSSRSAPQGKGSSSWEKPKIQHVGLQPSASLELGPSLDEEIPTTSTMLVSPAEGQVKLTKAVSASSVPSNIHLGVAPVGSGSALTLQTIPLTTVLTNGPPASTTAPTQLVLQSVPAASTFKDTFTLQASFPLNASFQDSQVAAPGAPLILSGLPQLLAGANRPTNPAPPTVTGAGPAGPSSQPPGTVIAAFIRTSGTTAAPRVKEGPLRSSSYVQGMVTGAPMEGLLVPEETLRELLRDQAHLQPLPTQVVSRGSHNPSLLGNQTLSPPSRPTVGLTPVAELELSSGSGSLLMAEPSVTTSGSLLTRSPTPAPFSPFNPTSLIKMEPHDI
Sequence of ETV6 (P41212 whole entry): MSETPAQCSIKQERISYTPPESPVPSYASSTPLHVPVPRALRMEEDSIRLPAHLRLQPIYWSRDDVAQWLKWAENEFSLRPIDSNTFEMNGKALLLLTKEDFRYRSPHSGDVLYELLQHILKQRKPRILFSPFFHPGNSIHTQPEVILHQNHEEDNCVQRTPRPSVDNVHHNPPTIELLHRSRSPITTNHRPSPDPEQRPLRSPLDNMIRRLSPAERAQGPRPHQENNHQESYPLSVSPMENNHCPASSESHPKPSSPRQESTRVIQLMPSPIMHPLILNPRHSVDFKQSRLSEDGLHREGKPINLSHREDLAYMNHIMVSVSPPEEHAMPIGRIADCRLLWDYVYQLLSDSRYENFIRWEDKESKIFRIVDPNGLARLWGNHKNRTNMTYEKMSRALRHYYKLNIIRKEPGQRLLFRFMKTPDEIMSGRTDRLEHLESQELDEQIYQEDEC
Sequence of ELF1 (P32519 whole entry): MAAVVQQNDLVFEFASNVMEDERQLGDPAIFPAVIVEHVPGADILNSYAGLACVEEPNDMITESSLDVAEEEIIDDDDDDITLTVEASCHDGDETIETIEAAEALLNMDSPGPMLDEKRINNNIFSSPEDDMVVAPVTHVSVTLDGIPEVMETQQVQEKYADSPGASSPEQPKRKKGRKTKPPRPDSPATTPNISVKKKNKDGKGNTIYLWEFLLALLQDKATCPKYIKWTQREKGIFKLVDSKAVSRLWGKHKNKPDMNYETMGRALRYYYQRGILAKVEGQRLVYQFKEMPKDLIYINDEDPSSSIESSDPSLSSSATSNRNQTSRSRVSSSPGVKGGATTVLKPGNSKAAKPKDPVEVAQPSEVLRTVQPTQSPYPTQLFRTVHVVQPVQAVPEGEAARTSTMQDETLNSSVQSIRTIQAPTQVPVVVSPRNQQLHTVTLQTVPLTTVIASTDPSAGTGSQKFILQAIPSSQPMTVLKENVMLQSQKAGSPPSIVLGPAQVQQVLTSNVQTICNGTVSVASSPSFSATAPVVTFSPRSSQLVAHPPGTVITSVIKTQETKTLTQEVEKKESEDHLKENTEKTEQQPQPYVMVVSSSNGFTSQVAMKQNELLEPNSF
Sequence of SPIB (Q01892 whole entry): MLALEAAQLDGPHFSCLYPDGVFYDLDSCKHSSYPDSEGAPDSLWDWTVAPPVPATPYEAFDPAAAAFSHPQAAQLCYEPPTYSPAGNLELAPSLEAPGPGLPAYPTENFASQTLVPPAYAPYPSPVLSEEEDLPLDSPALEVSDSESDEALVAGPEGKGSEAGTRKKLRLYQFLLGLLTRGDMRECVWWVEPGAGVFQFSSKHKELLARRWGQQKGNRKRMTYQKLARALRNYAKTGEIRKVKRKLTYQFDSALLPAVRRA

In the case of AGGAAC, the binding signal with FLI1 is 1.03 fold enrichment (6-mer frequency, TF over GST control); with ELK1, 1.08 fold enrichment (6-mer frequency, TF over GST control); with ERG, 1.05 fold enrichment (6-mer frequency, TF over GST control); in the test with EHF it was 1.06 fold enrichment (6-mer frequency, TF over GST control); with SPI1, 1.45 fold enrichment (6-mer frequency, TF over GST control); with SPIB it was 1.11 fold enrichment (6-mer frequency, TF over GST control). The binding signal with ELK3 was 1 fold enrichment (6-mer frequency, TF over GST control); with ETV5, 1.1 fold enrichment (6-mer frequency, TF over GST control); with SPIC, 1.23 fold enrichment (6-mer frequency, TF over GST control); with ELF4 it was 1 fold enrichment (6-mer frequency, TF over GST control); with ETV1 it was 1.04 fold enrichment (6-mer frequency, TF over GST control); with ETS2, 1.08 fold enrichment (6-mer frequency, TF over GST control). Further, the binding signal with ELF5 is 1.28 fold enrichment (6-mer frequency, TF over GST control); in the test with ETV3 it was 1.05 fold enrichment (6-mer frequency, TF over GST control); with ETV6, 1.04 fold enrichment (6-mer frequency, TF over GST control).

Regarding GGCCCC, the binding signal was 1.02 fold enrichment (6-mer frequency, TF over GST control) in the test with FLI1; 1.03 fold enrichment (6-mer frequency, TF over GST control) in the test with GABPA; 1.04 fold enrichment (6-mer frequency, TF over GST control) in the test with ERG; 1.02 fold enrichment (6-mer frequency, TF over GST control) with ELF1; 1.03 fold enrichment (6-mer frequency, TF over GST control) with SPI1; 1.06 fold enrichment (6-mer frequency, TF over GST control) with FEV. In addition, the binding signal with ETV5 is 1.02 fold enrichment (6-mer frequency, TF over GST control); in the test with SPIC, 1.01 fold enrichment (6-mer frequency, TF over GST control); with ELF4, 1 fold enrichment (6-mer frequency, TF over GST control); with ETV1 it was 1.03 fold enrichment (6-mer frequency, TF over GST control); with ETS2 it was 1.03 fold enrichment (6-mer frequency, TF over GST control); in the test with ETV3, 1.05 fold enrichment (6-mer frequency, TF over GST control).
